Screen size: about 5,500 compounds; about 2,000 (36%) were called active. Not shown: some 18% with an inconclusive outcome. No stated cut-off is given here; in the data, active means normalized growth mostly below about 0.91 (no sharp cut-off); inconclusive means no clear call, values can overlap the other calls; inactive means mostly above about 0.92. The list shows a part of the results.
Experiment: chemical genetic growth profiling, strain panel (AID 1159580);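 further: tested at 20 µM; growth read once vehicle control cultures reached saturation at 30 °C; 1 = growth at the plate median or of vehicle wells; lower values mean less growth of the strain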
Details: growth OD

Measured: normalized growth

COC1=C(OC)C(=O)C(C/C=C(\C)CC/C=C(\C)CC/C=C(\C)CC/C=C(/C)CC/C=C(\C)CC/C=C(\C)CC/C=C(\C)CC/C=C(\C)CC/C=C(\C)CCC=C(C)C)=C(C)C1=O
inactive: S. cerevisiae deletion strains, locus YJR043C, strain POL32, hits give low values 1.03 | S. cerevisiae deletion strains, locus YJR066W, strain TOR1, hits give low values 0.982 | S. cerevisiae deletion strains, locus YKL009W, strain mrt4, hits give low values 1.07 | S. cerevisiae deletion strains, locus YKL068W, hits give low values 0.99 | S. cerevisiae deletion strains, locus YKL085W, strain MDH1 (second series), hits give low values 1 | S. cerevisiae deletion strains, locus YKL085W, strain MDH1, hits give low values 1 | S. cerevisiae deletion strains, locus YKL160W, strain elf1, hits give low values 0.988 | S. cerevisiae deletion strains, locus YKR001C, strain vps1, hits give low values 0.999 | S. cerevisiae deletion strains, locus YKR026C, strain gcn3, hits give low values 0.986 | S. cerevisiae deletion strains, locus YKR091W, strain srl3, hits give low values 0.98 | S. cerevisiae deletion strains, locus YLL001W, strain dnm1, hits give low values 0.974 | S. cerevisiae deletion strains, locus YLL026W, hits give low values 1 | S. cerevisiae deletion strains, locus YLL041C, strain sdh2, hits give low values 0.973 | S. cerevisiae deletion strains, locus YLR027C, strain aat2, hits give low values 0.988 | S. cerevisiae deletion strains, locus YLR039C, strain RIC1, hits give low values 1.04 | S. cerevisiae deletion strains, locus YLR058C, strain SHM2, hits give low values 0.985 | S. cerevisiae deletion strains, locus YLR102C, strain apc9, hits give low values 0.994 | S. cerevisiae deletion strains, locus YLR113W, strain HOG1, hits give low values 0.986 | S. cerevisiae deletion strains, locus YLR221C, strain rsa3, hits give low values 0.97 | S. cerevisiae deletion strains, locus YLR258W, strain gsy2, hits give low values 0.982 | S. cerevisiae deletion strains, locus YLR262C, strain YPT6 (second series), hits give low values 0.942 | S. cerevisiae deletion strains, locus YLR262C, strain YPT6, hits give low values 0.972 | S. cerevisiae deletion strains, locus YLR268W, strain sec22, hits give low values 1.03 | S. cerevisiae deletion strains, locus YLR320W, strain mms22, hits give low values 0.991 | S. cerevisiae deletion strains, locus YLR330W, strain CHS5, hits give low values 1.01 | S. cerevisiae deletion strains, locus YLR342W, strain FKS1 (second series), hits give low values 1.1 | S. cerevisiae deletion strains, locus YLR342W, strain FKS1, hits give low values 0.96 | S. cerevisiae deletion strains, locus YLR357W, strain rsc2, hits give low values 0.987 | S. cerevisiae deletion strains, locus YLR370C, strain arc18, hits give low values 0.953 | S. cerevisiae deletion strains, locus YLR371W, strain rom2, hits give low values 0.99 | S. cerevisiae deletion strains, locus YLR384C, strain iki3, hits give low values 0.988 | S. cerevisiae deletion strains, locus YLR418C, strain cdc73, hits give low values 0.997 | S. cerevisiae deletion strains, locus YML016C, strain PPZ1, hits give low values 1.01 | S. cerevisiae deletion strains, locus YML032C, strain rad52, hits give low values 0.971 | S. cerevisiae deletion strains, locus YML120C, strain ndi1, hits give low values 0.985 | S. cerevisiae deletion strains, locus YML124C, strain tub3, hits give low values 0.99 | S. cerevisiae deletion strains, locus YMR058W, strain fet3, hits give low values 0.977 | S. cerevisiae deletion strains, locus YMR078C, strain ctf18, hits give low values 0.992 | S. cerevisiae deletion strains, locus YMR125W, strain sto1, hits give low values 0.972 | S. cerevisiae deletion strains, locus YMR129W, hits give low values 0.974 | S. cerevisiae deletion strains, locus YMR205C, strain PFK2, hits give low values 1.01 | S. cerevisiae deletion strains, locus YMR223W, strain ubp8, hits give low values 1.01 | S. cerevisiae deletion strains, locus YMR231W, strain pep5, hits give low values 0.981 | S. cerevisiae deletion strains, locus YMR307W, strain GAS1, hits give low values 1.13 | S. cerevisiae deletion strains, locus YNL067W, strain RPL9B, hits give low values 0.995 | S. cerevisiae deletion strains, locus YNL071W, strain lat1, hits give low values 0.965 | S. cerevisiae deletion strains, locus YNL183C, strain NPR1, hits give low values 0.982 | S. cerevisiae deletion strains, locus YNL209W, strain ssb2, hits give low values 0.971 | S. cerevisiae deletion strains, locus YNL233W, strain BNI4, hits give low values 1 | S. cerevisiae deletion strains, locus YNL248C, strain rpa49, hits give low values 0.974 | S. cerevisiae deletion strains, locus YNL250W, strain rad50, hits give low values 0.985 | S. cerevisiae deletion strains, locus YNL271C, strain bni1, hits give low values 1.02 | S. cerevisiae deletion strains, locus YNL298W, strain CLA4, hits give low values 0.998 | S. cerevisiae deletion strains, locus YNL307C, strain MCK1, hits give low values 0.995 | S. cerevisiae deletion strains, locus YNL322C, strain KRE1 (second series), hits give low values 0.958 | S. cerevisiae deletion strains, locus YNL322C, strain KRE1, hits give low values 0.994 | S. cerevisiae deletion strains, locus YNR049C, strain mso1, hits give low values 0.971 | S. cerevisiae deletion strains, locus YNR052C, strain pop2, hits give low values 1 | S. cerevisiae deletion strains, locus YOL012C, strain htz1 0.872 | S. cerevisiae deletion strains, locus YOL147C, strain pex11, hits give low values 1 | S. cerevisiae deletion strains, locus YOR001W, strain rrp6, hits give low values 0.932 | S. cerevisiae deletion strains, locus YOR061W, strain CKA2, hits give low values 0.981 | S. cerevisiae deletion strains, locus YOR069W, strain VPS5, hits give low values 1.01 | S. cerevisiae deletion strains, locus YOR070C, strain gyp1, hits give low values 0.975 | S. cerevisiae deletion strains, locus YOR080W, strain dia2, hits give low values 0.999 | S. cerevisiae deletion strains, locus YOR083W, strain WHI5, hits give low values 0.998 | S. cerevisiae deletion strains, locus YOR106W, strain vam3, hits give low values 0.973 | S. cerevisiae deletion strains, locus YOR136W, strain idh2, hits give low values 0.998 | S. cerevisiae deletion strains, locus YOR144C, strain elg1, hits give low values 0.987 | S. cerevisiae deletion strains, locus YOR184W, strain ser1, hits give low values 1 | S. cerevisiae deletion strains, locus YOR231W, strain MKK1, hits give low values 1.05 | S. cerevisiae deletion strains, locus YOR265W, strain rbl2, hits give low values 0.99 | S. cerevisiae deletion strains, locus YOR270C, strain vph1, hits give low values 0.967 | S. cerevisiae deletion strains, locus YOR290C, strain snf2, hits give low values 0.992 | S. cerevisiae deletion strains, locus YOR316C, strain cot1, hits give low values 0.994 | S. cerevisiae deletion strains, locus YPL051W, strain arl3, hits give low values 1 | S. cerevisiae deletion strains, locus YPL055C, strain LGE1, hits give low values 1.02 | S. cerevisiae deletion strains, locus YPL078C, strain atp4, hits give low values 0.965 | S. cerevisiae deletion strains, locus YPL106C, strain sse1, hits give low values 0.963 | S. cerevisiae deletion strains, locus YPL240C, strain hsp82, hits give low values 0.982 | S. cerevisiae deletion strains, locus YPL241C, strain CIN2, hits give low values 0.996 | S. cerevisiae deletion strains, locus YPL256C, strain CLN2, hits give low values 1.04 | S. cerevisiae deletion strains, locus YPR119W, strain clb2, hits give low values 0.981 | S. cerevisiae deletion strains, locus YPR141C, strain kar3, hits give low values 0.981 | S. cerevisiae deletion strains, locus YPR163C, strain tif3, hits give low values 0.992 | S. cerevisiae deletion strains, locus YPR167C, strain met16, hits give low values 0.982 | S. cerevisiae deletion strains, strain wtn01, hits give low values 1.02 | S. cerevisiae strains, strain wild type, hits give low values 1.01

From PubChem BioAssay AID1159580 (chemical genetic matrix, 2015)
